Results: PubChem BioAssay AID1903 (Southern Research Specialized Biocontainment Screening …, 2009)
About 1,200 (0.39%) of roughly 310,000 compounds were called active. The rule behind the calls is not given here. The list is a sample of the results. Entries with a potency or affinity are not part of this list.

Each compound was assayed against Large T antigen (Simian virus 40) (UniProt P03070) (assay: TAg ATPase/helicase activity blockers – biochemical (AID 1903)). Conditions: SV40 large T antigen ATPase/helicase inhibition assay; at 20 µM; stronger effect = higher value.
Large T antigen (Simian virus 40), sequence (P03070 whole entry, looked up): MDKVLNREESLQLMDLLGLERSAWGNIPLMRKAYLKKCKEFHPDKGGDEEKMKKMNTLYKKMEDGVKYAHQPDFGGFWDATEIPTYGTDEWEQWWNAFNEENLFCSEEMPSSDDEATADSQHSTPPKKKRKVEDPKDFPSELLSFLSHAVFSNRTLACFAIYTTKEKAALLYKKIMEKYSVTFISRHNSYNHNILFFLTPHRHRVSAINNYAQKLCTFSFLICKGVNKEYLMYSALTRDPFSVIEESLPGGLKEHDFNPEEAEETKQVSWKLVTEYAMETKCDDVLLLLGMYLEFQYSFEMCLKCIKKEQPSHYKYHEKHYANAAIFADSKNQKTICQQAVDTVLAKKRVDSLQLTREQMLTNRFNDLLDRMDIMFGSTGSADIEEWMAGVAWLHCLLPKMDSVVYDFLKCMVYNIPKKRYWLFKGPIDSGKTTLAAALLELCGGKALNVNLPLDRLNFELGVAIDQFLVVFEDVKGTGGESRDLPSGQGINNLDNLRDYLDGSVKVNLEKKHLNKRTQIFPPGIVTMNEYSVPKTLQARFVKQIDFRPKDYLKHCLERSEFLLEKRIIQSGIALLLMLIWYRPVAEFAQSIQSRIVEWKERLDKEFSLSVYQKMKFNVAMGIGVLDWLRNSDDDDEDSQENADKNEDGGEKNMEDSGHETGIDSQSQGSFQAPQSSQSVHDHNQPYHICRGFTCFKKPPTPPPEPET

inhibition, inactive:
Cc1ccccc1NC(=O)CN1C(=O)COc2ccc(S(=O)(=O)N3CCCC3)cc21 2.93%
O=C(Nc1ccncc1)Nc1ccc(Cl)cc1 10.4%
Cc1cc(C(=O)NCc2ccco2)c2cc(F)ccc2n1 5.22%
CCCCn1c(N)c(N(CCC(C)C)C(=O)c2cc(-c3ccco3)nc3ccccc23)c(=O)[nH]c1=O 28.5%
CCOc1ccc(C(=O)NC2CC(=O)N(c3ccc4c(c3)OCCO4)C2)cc1 (centres undefined) 30.1%
COc1ccc(/C=C/C(=O)c2ccc([N+](=O)[O-])o2)cc1 2.57%
Cc1cccc(/C=C/C(=O)c2ccc([N+](=O)[O-])o2)c1 27.2%
Cc1cccc(NC(=O)c2ccc([N+](=O)[O-])o2)c1C -1.78%
Cc1ccc(/C=C/C(=O)c2ccc([N+](=O)[O-])o2)cc1 24.6%
COc1ccc(/C=C/C(=O)c2ccc([N+](=O)[O-])o2)cc1OC 17.4%
O=C(/C=C/c1ccc(Cl)cc1)c1ccc([N+](=O)[O-])o1 34.3%
CC(=O)CC1(C)OC(N)=C(C#N)C1(C#N)C#N (centres undefined) 5.62%
N#Cc1ccc(C(=O)Nc2cc(-c3ccccc3)nn2-c2ccccc2)cc1 2.51%
Cc1cc(-c2sccc2C)nc(-n2cccc2)n1 1.14%
O=C1Nc2ccccc2Nc2ccccc21 0.33%
Cc1ccc(N=C2CCCCCN2C)c(C#N)c1 15.4%
CCN(CC)CCC(=O)N1c2ccccc2CCc2ccc(NC(=O)OC)cc21 6.36%
COC(=O)/C(=C\Nc1ccc(Cl)cc1Cl)NC(=O)c1ccc(Cl)cc1Cl 6.46%
COc1ccc(/C=C2/SC(=S)N(n3c(C)ccc3C)C2=O)cc1 12.7%
COc1cccc(/C=N/NC(=O)CSc2cccc3cccnc23)c1 14.4%
COc1ccc(/C=N/NC(=O)COc2cccc3cccnc23)cc1OC 16.2%
O=C(COc1cccc2cccnc12)N/N=C/c1ccccc1O 0.79%
O=C(N/N=C/c1ccccc1Br)c1ccc(CSc2cccc3cccnc23)cc1 8.68%
O=C(CSc1cccc2cccnc12)N/N=C/c1cccc(O)c1 3.2%
O=C(CSc1cccc2cccnc12)N/N=C/c1ccncc1 13.8%
O=C(CSc1cccc2cccnc12)N/N=C/c1ccc(F)cc1 5.35%
NNC(=O)c1ccc(CSc2cccc3cccnc23)cc1 8.28%
COc1ccc(NC(=O)CN(C)C(=O)Cc2ccc3c(c2)OCCO3)cc1 4.23%
CSCC(=O)N1CCc2ccc(NC(=O)c3ccccc3Cl)cc2C1 3.34%
COc1ccccc1NC(=O)CCS(=O)(=O)c1cc2c(cc1Cl)NC(=O)CO2 -2.36%
Cn1nc(C(=O)NC2=NCCS2)ccc1=O 16.5%
CC1(C)CC(NC(=O)COc2ccc3ccccc3c2)CC(C)(C)N1 12.2%
COc1ccc(NC(=O)CSc2nc3sc(C)cc3c(=O)n2C)cc1 8.62%
CC(CC(=O)NC(C)c1ccc2c(c1)OCCO2)c1ccccc1 (centres undefined) 7.67%
O=S(=O)(c1ccccc1OC(F)(F)F)N1CCN(c2ccnc3cc(Cl)ccc23)CC1 4.46%
Cc1nc(=O)c(-c2ccccc2)c(C)n1Cc1ccccc1 1.9%
O=C(COc1ccccc1[N+](=O)[O-])N/N=C/c1ccc(O)c([N+](=O)[O-])c1 7.71%
O=C(COc1ccccc1[N+](=O)[O-])N/N=C/c1ccncc1 25.8%
CCc1cc2c(Nc3ccccc3O)nc(C)nc2s1 9.83%
Cc1cc2c(Nc3ccccc3)ncnc2s1 -2.89%
Cc1cc2c(Nc3cccc(O)c3)ncnc2s1 26.2%
CCc1cc2c(NCc3ccccc3)nc(C)nc2s1 17.6%
O=C(OCc1nnc(-c2ccccc2)o1)c1ccc(CO)cc1 3.3%
CCO[C@H]1OC(C(=O)NCc2nc3ccccc3[nH]2)=C[C@@H](c2ccccc2)[C@@H]1CCCO 1.96%
CCOc1ccc(C(=O)OCC(=O)c2c(N)n(C)c(=O)n(C)c2=O)cc1OCC 1.22%
COc1ccc(C(=O)OCC(=O)c2c(N)n(C)c(=O)n(C)c2=O)cc1OC -4.08%
O=C(NC(=S)Nc1ccc(S(=O)(=O)N2CCCCC2)cc1)c1ccc(Cl)cc1 1.56%
COC(=O)c1ccc(CN2C(=O)c3ccccc3C2=O)o1 10.1%
CSc1nc(-c2ccccc2)nc(NC(=O)c2ccccc2)c1C(C)=O 5.31%
COC(=O)C1=C[C@@H](C(=O)OC)[C@@H]2C3=C(C(=O)[C@]2(CC(C)C)NC(=O)c2ccccc2)[C@H](C)n2c(=O)n(-c4ccccc4)c(=O)n2[C@@H]3C1 19.3%
C/C(=N\NC(=O)c1nnn(-c2nonc2N)c1-c1cccs1)c1cccnc1 -7.39%
CN1C(=O)N(C)c2cccc3cccc1c23 21.8%
CC1N(C)c2cccc3cccc(c23)N1C 32.1%
OC(COCc1ccc2c(c1)OCO2)CN1CCCCC1 (centres undefined) 4.66%
COc1ccc(S(=O)(=O)NNC(=O)Cc2csc(C)n2)cc1[N+](=O)[O-] 10.2%
CCN1CCN(c2cc(C)c3cc(NC(=O)Cc4ccc(OC)c(OC)c4)ccc3n2)CC1 2.02%
CC1C(=O)OC(c2ccc(Br)cc2)C(C)(C)C1=O (centres undefined) 29.1%
CCOc1ccc2c(c1)C(c1ccccc1)=NNC(c1ccccc1)=N2 4.86%
O=C(CSc1nc2c(c(=O)[nH]1)CCC2)Nc1ccc(F)cc1 22%
CCc1nc(SCC(=O)Nc2ccc(N(C)C)cc2)c2ccccc2n1 18.1%
CC(=O)Nc1ccc(NC(=O)CSc2nc3nc(C)cc(C)c3c(=O)[nH]2)cc1 9.68%
CC(C)c1ccc(NC(=O)CSc2nc3c(c(=O)[nH]2)CCC3)cc1 10.4%
Cc1cc(C)c2c(=O)[nH]c(SCC(=O)Nc3ccc(N(C)C)cc3)nc2n1 31.4%
CCN(CC)c1ccc(NC(=O)CSc2nc(C)cc(=O)[nH]2)cc1 35.5%
Cc1cc(C)n2c(SCC(=O)Nc3ccc(F)cc3)nnc2n1 8.2%
CCN(c1ccc(NC(=O)CSc2nnc3nc(C)cc(C)n23)cc1)C(C)C 36%
Cc1ccc([N+](=O)[O-])cc1NC1CC(O)C(CO)O1 (centres undefined) 3.41%
CN(C)CCN(C(=O)c1ccc(S(=O)(=O)N2CCc3ccccc32)cc1)c1nc2ccc(F)cc2s1 14.4%
Cc1ccc(S(=O)(=O)/C(C#N)=C/c2c(N3CC(C)OC(C)C3)nc3c(C)cccn3c2=O)cc1 (centres undefined) 23.9%
COc1cc2c(cc1OC)CN(C(=O)/C=C/c1cc(OC)c(OC)c(OC)c1)CC2 7.46%
O=C(N/N=C/c1ccc(OC(=O)c2ccco2)cc1)c1ccncc1 15.9%
O=C(N/N=C\c1ccc(OC(=O)c2ccco2)cc1)c1ccc(Cl)cc1 11.3%
C=CCc1ccccc1OCC(O)Cn1ccnc1C (centres undefined) 10.2%
O=c1ccc2cc3c4c(c2o1)CCCN4CCC3 3.45%
CC(C)c1cc(=O)oc2c3c4c(cc12)CCCN4CCC3 4.43%
CCc1ccc(NC(=O)[C@H](NC(=O)[C@@H]2Cc3ccccc3CN2)c2ccccc2)cc1 7.36%
CCCc1c(C(=O)N/N=C/C(C)=C/c2ccccc2)nnn1-c1nonc1N 15.4%
O=C(Cn1nnc(-c2ccc(NC(=O)c3ccccc3F)cc2)n1)NCc1ccc(F)cc1 16.3%
CCc1nnc(NC(=O)Cn2c(=O)oc3ccccc32)s1 1.21%
CCCc1nnc(NC(=O)Cn2c(=O)oc3ccccc32)s1 3.95%
N/C(=N\NS(=O)(=O)c1ccccc1)c1ccccn1 16.4%
Cc1nnc(NC(=O)CSc2nnc(C)n2Cc2ccccc2)s1 -83.7%
COC(=O)Nc1ccc([N+](=O)[O-])cc1OC 3%
COc1ccc(OC(=O)Nc2ccc([N+](=O)[O-])cc2OC)cc1 0.1%
COc1cccc(/C=N/Nc2ncnc3c2ncn3Cc2ccccc2)c1O 18.1%
Oc1cccc(/C=N/Nc2ncnc3c2ncn3Cc2ccccc2)c1 10.2%
CCc1nn(CC(=O)N2CCC(C(N)=O)CC2)c(=O)c2cc3occc3n12 5.76%
CCCCC(=O)N1C/C=C\[C@H](c2ccc(OC)cc2)N(Cc2ccc(F)cc2)C(=O)[C@@H]1C -1.49%
Cc1c(C(=O)OCC(=O)NCc2ccccc2)oc2ccccc12 13.4%
COC(=O)c1ccccc1NC(=O)c1cnn2c(C)cc(C)nc12 -5.22%
CCn1c(/C=C/c2cc(Br)ccc2O)nc2ccccc2c1=O 27%
O=C(O)c1ccc(-n2c(/C=C/c3ccccc3)nc3ccccc3c2=O)cc1 13.9%
COc1ccc(/C=C/c2nc3ccccc3c(=O)n2-c2cccc(C(=O)O)c2)cc1 12.5%
CCn1c(/C=C/c2ccc(O)cc2)nc2ccccc2c1=O 26.9%
